# Test results taken from paper PMC7862700, “An all-to-all approach to the identification of sequence-specific readers for epigenetic DNA modifications on cytosine”.
# Columns and labels:
# Experiment in all cases: DAPPL (digital affinity profiling via proximity ligation, sequencing); 10 mM Tris-HCl pH 7.5, 50 mM NaCl, 1 mM DTT, 4% glycerol, room temperature, 30 min; GST-TFs on glutathione beads, 16-mer random dsDNA library, 0.1% formaldehyde crosslink after washing; high values mean tight binding
# FEV = molecular target: T1, FEV (Homo sapiens, UniProt Q99581 1-238); details: protein: recombinant; tags: N-terminal GST; dsDNA, one strand shown
# T1 sequence: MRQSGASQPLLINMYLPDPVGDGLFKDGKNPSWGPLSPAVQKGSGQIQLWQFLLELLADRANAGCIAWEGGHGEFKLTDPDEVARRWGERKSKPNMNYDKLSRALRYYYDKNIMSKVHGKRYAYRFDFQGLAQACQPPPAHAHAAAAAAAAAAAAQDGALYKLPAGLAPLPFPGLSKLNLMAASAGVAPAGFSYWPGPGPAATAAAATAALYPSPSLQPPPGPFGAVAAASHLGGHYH
# Method in brief: (§1)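 Beads coated with glutathione captured GST-fused human transcription factors that had been expressed in yeast, and the factors were then given DNA barcodes and pooled with a tag-only sample. The pools were incubated with 200 nmole of a random double-stranded 16-mer DNA library in Tris/NaCl/DTT/glycerol buffer for 30 min at room temperature, washed, crosslinked with 0.1% formaldehyde and proximity-ligated with BsaI/T4 ligase at 37 °C for 1 h. PCR amplification and Illumina NextSeq500 sequencing came last. Binding signal is each hexamer's read frequency for a factor divided by its frequency for the tag-only sample.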
# ETV5 = ETV5 (Homo sapiens, UniProt P41161 1-510); details: protein: recombinant; tags: N-terminal GST; dsDNA, one strand shown
# Chain of ETV5 (P41161 whole entry): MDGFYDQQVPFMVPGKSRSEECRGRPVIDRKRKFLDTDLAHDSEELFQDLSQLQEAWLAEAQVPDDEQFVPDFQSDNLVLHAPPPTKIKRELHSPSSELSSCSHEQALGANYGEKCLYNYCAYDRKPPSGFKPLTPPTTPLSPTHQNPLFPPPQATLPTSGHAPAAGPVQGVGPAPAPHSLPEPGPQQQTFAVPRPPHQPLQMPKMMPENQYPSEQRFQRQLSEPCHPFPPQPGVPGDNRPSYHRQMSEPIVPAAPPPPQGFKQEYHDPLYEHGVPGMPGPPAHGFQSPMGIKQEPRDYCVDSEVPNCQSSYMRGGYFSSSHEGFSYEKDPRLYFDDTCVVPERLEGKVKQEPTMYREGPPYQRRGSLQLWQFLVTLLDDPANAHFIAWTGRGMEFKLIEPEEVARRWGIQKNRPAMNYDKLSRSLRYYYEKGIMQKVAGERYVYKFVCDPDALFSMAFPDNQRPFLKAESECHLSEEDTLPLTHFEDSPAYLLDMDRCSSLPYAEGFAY
# Method in brief: as §1
# HSF1 = HSF1 (Homo sapiens, UniProt Q00613 1-529); details: protein: recombinant; tags: N-terminal GST; chain copies: 3; dsDNA, one strand shown
# Chain of HSF1 (Q00613 whole entry): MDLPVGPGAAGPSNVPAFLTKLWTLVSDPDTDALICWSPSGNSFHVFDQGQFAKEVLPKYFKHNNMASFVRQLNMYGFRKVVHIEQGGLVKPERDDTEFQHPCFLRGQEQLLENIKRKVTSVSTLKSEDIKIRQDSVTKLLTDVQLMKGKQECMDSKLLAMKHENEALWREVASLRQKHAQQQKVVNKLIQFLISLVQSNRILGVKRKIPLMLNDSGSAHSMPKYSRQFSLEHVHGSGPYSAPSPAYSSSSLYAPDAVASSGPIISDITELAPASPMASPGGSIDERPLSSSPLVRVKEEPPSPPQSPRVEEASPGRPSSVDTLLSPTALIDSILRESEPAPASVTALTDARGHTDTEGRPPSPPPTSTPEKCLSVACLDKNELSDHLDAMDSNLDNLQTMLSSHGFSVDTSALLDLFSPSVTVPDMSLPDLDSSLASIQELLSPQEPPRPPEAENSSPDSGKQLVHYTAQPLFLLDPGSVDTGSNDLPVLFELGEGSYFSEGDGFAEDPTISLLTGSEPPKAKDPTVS
# Method in brief: as §1
# SPIC = molecular target: T2, SPIC (Homo sapiens, UniProt Q8N5J4 1-248); details: protein: recombinant; tags: N-terminal GST; dsDNA, one strand shown
# T2 sequence: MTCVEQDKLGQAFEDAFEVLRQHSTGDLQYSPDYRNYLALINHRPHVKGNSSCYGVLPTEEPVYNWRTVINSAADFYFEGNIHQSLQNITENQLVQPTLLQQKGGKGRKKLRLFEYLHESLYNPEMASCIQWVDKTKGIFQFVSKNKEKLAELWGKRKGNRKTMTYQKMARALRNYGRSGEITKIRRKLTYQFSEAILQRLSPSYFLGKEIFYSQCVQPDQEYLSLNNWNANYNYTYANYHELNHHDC
# Method in brief: as §1
# ELF4 = ELF4 (Homo sapiens, UniProt Q99607 1-663); details: protein: recombinant; tags: N-terminal GST; dsDNA, one strand shown
# Chain of ELF4 (Q99607 whole entry): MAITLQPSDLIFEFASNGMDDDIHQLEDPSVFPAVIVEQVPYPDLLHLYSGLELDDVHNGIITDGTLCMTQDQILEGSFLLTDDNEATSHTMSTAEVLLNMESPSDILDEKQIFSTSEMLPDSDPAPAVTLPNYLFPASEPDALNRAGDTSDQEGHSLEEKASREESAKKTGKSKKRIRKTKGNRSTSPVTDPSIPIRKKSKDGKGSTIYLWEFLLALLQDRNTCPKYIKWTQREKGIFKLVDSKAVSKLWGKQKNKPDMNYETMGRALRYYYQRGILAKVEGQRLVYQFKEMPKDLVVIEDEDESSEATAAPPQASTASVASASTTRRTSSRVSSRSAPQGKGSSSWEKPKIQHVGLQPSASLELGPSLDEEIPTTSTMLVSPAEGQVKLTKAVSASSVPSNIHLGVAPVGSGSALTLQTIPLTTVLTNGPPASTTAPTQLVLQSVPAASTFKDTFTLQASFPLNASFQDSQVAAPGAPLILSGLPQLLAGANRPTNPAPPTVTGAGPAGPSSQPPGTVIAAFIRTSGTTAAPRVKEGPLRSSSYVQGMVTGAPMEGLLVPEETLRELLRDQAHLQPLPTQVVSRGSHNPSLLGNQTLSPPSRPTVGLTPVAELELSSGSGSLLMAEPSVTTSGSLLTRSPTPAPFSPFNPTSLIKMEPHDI
# Method in brief: as §1
# ELK4 = molecular target: T3, ELK4 (Homo sapiens, UniProt P28324-2 1-405); details: protein: recombinant; tags: N-terminal GST; dsDNA, one strand shown
# T3 sequence: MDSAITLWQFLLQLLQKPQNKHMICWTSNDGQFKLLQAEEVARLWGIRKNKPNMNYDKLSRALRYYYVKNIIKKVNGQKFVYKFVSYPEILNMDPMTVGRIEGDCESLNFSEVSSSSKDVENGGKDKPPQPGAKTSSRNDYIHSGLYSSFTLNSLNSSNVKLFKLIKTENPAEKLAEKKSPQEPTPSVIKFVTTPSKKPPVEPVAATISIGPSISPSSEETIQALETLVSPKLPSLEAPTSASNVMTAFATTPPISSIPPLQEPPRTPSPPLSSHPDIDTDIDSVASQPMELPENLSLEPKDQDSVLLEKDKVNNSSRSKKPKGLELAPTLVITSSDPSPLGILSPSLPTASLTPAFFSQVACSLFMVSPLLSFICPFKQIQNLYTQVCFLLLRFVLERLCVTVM
# Method in brief: as §1
# ETV2 = molecular target: T4, ETV2 (Homo sapiens, UniProt O00321 1-342); details: protein: recombinant; tags: N-terminal GST; dsDNA, one strand shown
# T4 sequence: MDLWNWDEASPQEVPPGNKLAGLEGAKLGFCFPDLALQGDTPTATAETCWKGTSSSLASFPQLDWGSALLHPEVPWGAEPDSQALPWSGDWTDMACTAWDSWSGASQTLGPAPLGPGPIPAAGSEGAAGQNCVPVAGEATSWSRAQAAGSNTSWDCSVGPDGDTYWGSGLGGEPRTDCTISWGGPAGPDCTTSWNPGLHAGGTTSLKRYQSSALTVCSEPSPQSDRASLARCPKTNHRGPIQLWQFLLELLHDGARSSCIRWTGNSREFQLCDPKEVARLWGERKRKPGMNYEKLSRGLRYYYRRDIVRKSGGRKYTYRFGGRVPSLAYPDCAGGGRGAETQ
# Method in brief: as §1
# ELF3 = molecular target: T5, ELF3 (Homo sapiens, UniProt P78545 1-371); details: protein: recombinant; tags: N-terminal GST; dsDNA, one strand shown
# T5 sequence: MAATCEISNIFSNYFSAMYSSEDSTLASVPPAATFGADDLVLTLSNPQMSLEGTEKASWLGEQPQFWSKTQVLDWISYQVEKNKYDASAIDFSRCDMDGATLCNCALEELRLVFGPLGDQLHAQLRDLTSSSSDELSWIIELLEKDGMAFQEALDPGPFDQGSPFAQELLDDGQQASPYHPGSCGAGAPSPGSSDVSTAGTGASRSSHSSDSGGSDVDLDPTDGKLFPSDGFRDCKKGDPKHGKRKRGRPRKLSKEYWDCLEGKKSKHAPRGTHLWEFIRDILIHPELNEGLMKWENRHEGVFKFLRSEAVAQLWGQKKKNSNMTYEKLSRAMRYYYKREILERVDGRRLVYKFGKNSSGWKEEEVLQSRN
# Method in brief: as §1
# CRX = CRX (Homo sapiens, UniProt O43186 1-299); details: protein: recombinant; tags: N-terminal GST; dsDNA, one strand shown
# Chain of CRX (O43186 whole entry): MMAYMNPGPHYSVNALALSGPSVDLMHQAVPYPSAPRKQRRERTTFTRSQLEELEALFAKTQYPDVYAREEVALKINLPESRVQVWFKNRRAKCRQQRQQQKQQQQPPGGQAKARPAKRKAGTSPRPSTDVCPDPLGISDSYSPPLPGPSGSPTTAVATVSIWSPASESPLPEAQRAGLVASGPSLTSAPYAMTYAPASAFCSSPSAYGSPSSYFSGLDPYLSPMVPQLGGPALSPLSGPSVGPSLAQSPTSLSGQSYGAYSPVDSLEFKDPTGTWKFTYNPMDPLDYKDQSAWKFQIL
# Method in brief: as §1
# ETV1 = ETV1 (Homo sapiens, UniProt P50549 1-477); details: protein: recombinant; tags: N-terminal GST; dsDNA, one strand shown
# Chain of ETV1 (P50549 whole entry): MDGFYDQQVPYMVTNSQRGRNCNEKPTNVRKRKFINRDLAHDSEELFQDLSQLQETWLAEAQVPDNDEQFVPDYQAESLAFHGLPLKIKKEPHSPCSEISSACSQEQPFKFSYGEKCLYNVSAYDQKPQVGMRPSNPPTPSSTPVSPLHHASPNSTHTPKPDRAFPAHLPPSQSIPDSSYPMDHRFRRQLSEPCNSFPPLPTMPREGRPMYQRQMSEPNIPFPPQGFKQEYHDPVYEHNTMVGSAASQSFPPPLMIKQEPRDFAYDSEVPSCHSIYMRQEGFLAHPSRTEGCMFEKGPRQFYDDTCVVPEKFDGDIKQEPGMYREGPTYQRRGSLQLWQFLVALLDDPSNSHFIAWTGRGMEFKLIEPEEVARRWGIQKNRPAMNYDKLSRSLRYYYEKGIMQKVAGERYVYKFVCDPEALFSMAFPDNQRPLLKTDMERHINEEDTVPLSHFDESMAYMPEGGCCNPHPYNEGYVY
# Method in brief: as §1
sequence,measurement,setting,value
ATATAA,binding signal,FEV,"1.15 fold enrichment (6-mer frequency, TF over GST control)"
same,binding signal,ETV5,"1.15 fold enrichment (6-mer frequency, TF over GST control)"
same,binding signal,HSF1,"1.34 fold enrichment (6-mer frequency, TF over GST control)"
same,binding signal,SPIC,"1.1 fold enrichment (6-mer frequency, TF over GST control)"
same,binding signal,ELF4,"1.18 fold enrichment (6-mer frequency, TF over GST control)"
same,binding signal,ELK4,"1.29 fold enrichment (6-mer frequency, TF over GST control)"
same,binding signal,ETV2,"1.24 fold enrichment (6-mer frequency, TF over GST control)"
same,binding signal,ELF3,"1.28 fold enrichment (6-mer frequency, TF over GST control)"
same,binding signal,CRX,"1.68 fold enrichment (6-mer frequency, TF over GST control)"
same,binding signal,ETV1,"1.16 fold enrichment (6-mer frequency, TF over GST control)"
